This note sets out measurements from PubChem BioAssay (NCATS).

The target in assay [1] is Glutathione peroxidase 1 (Homo sapiens) (UniProt P07203). Put plainly: Primary qHTS Assay for Inhibitors of Recombinant Selenoprotein Glutathione Peroxidase 1 (GPX1) (AID 1845191). Note: nearly all actives have a fitted effect of over 65% in size. In short, it runs like this: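 GR-coupled assay: compounds preincubated 30 min at room temperature with GPX1, then reaction started with CHP; final 10 nM GPX1, 1 mM GSH, 0.5 mM CHP, 0.5 mM NADPH, 100 nM GR, 0.01% BSA, pH 7.5 Tris buffer. NADPH fluorescence (340/450 nm) read at 0 and 15 min.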
(qHTS replaces the single test concentration by a dilution series.)

Assay [2] addresses Phospholipid hydroperoxide glutathione peroxidase GPX4 (Homo sapiens) (UniProt P36969). Description: Primary qHTS Assay for Inhibitors of Recombinant Selenoprotein Glutathione Peroxidase 4 (GPX4) (AID 1845192). For activity change, negative = inhibition: series mostly up to about 50 µM; % is set by controls: 0 for no effect and ±100 for the full control effect. Note: nearly all actives have a fitted effect of over 65% in size. Summed up:
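GR-coupled assay: recombinant GPX4 preincubated 30 min with compound at room temperature; final 200 nM GPX4, 1 mM GSH, 0.5 mM cumene hydroperoxide, 0.5 mM NADPH, 100 nM GR, 0.01% BSA, pH 7.5 Tris. NADPH fluorescence (340/450 nm) read at 0 and 15 min.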

Assay [3] has as its target Luciferin 4-monooxygenase (Photinus pyralis) (UniProt P08659). Description: Primary firefly luciferase (FLuc) qHTS assay for identification of artifact compounds. (AID 1845220).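 For activity change, negative = inhibition: series mostly up to about 54 µM; plate controls were DMSO vehicle for no effect and no enzyme for full effect.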 Note: nearly all actives have a fitted effect of over 60% in size. Summed up: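 Titrated compounds were incubated 15 min at RT, protected from light, with luciferin and ATP at 10 uM; reaction started with 10 nM FLuc, luminescence imaged at 5 min, and concentration-response fitted by Hill equation.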

Unmarked numbers belong to inactive results. Results filed as inconclusive are left out. Active and inactive are the calls of the source. Calls come from the whole dose curve; as a rule, active = well fitted inhibition curve with a large enough effect; inconclusive = small, poorly fitted or top-dose-only effect; inactive = flat fitted curve, though single readings scatter.

Glutathione peroxidase 1 (Homo sapiens), sequence (P07203 whole entry, looked up): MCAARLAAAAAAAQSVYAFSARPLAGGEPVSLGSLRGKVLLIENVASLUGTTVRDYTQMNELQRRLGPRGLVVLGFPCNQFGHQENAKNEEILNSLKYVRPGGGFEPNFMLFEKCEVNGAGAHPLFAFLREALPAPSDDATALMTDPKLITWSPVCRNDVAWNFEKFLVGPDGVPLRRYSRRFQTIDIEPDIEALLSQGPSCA
Phospholipid hydroperoxide glutathione peroxidase GPX4 (Homo sapiens), sequence (P36969 whole entry, looked up): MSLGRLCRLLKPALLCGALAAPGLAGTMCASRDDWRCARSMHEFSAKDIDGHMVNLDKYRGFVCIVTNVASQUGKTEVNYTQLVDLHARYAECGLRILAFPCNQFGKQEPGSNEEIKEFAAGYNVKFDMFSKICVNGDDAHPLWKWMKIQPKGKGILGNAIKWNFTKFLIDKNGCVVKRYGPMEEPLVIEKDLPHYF

With `COC1=CC(=O)O[C@@H](CCc2ccccc2)[C@@H]1O`, the Potency result in assay [1], in assay [2] and in assay [3] was “inactive” each time.
For `C=CC(C)(O)CC/C=C(\C)C(=O)OC1CC2(C(=O)O)CCC3(C)C(=CCC4C5(C)CCC(OC6OC(COC7OCC(O)C(O)C7O)C(O)C(OC7OCC(O)C(O)C7O)C6OC6OC(CO)C(O)C(O)C6OC6OCC(O)C(O)C6O)C(C)(C)C5CCC43C)C2CC1(C)C` (stereo not drawn), the outcome in assay [1] is “inactive [at 9.52 µM]”; in assay [3] it was “inactive [at 11.6 µM]”. Further, the activity change, negative = inhibition in assay [2] is -6.88% [at 9.73 µM].
On to `C/C(=C\CCC(C(=O)O)C1CCC2(C)C3=C(CCC12C)C1(C)CCC(=O)C(C)(C)C1CC3)C(=O)O` (stereo not drawn), for which the Potency entry in assay [1], in assay [2] and in assay [3] was “inactive” throughout.
Take `CN1CC[C@@H](NC(=O)Nc2ccc(C#N)cc2)C[C@@H]1c1nc2ccccc2[nH]1`: the Potency result in assay [1], in assay [2] and in assay [3] was “inactive” throughout.
Consider `CC1(C)CC[C@]2(C(=O)O)CC[C@]3(C)C(=CCC4[C@@]5(C)CCC(O[C@@H]6OC[C@H](O)[C@H](O)[C@H]6O[C@@H]6O[C@H](CO)[C@@H](O)[C@H](O)[C@H]6O)[C@@](C)(CO)C5CC[C@]43C)[C@@H]2C1` (stereo partly drawn), for which the Potency result in assay [1] and in assay [3] was “inactive” each time.
`OC[C@H]1O[C@@H](n2cnc3c2NC=NC[C@H]3O)C[C@@H]1O`: the Potency entry in assay [1] and in assay [3] was “inactive” throughout.
Take `CC(O)(CC(=O)O)CC(=O)O[C@@H]1[C@@H](O)[C@H](OCCc2ccccc2)O[C@H](CO)[C@H]1O` (stereo partly drawn): the Potency entry in assay [1], in assay [2] and in assay [3] was “inactive” each time.
For the compound `O=c1ccn([C@@H]2O[C@H](CO)[C@@H](O)[C@H]2O)c(=O)[nH]1`, the Potency result in assay [1] and in assay [3] was “inactive” throughout.
For `Nc1ccn([C@@H]2C(F)=C(CO)[C@@H](O)[C@H]2O)c(=O)n1`, the Potency entry in assay [1], in assay [2] and in assay [3] was “inactive” in each case.
On to `CN(C)c1cccc(-c2c3c(=O)n(-c4ccccc4Cl)[nH]c3cc(=O)n2C)c1`, for which the Potency result in assay [1] and in assay [3] was “inactive” each time.
Consider `c1ccc(Cc2ncc3c(n2)CCNCC3)cc1`, for which the Potency result in assay [1] and in assay [3] was “inactive” each time.
Turning to `OC[C@H]1O[C@@H](OC(CCCCc2ccc(O)cc2)CCc2ccc(O)cc2)[C@H](O[C@@H]2OC[C@](O)(CO)[C@H]2O)[C@@H](O)[C@@H]1O` (stereo partly drawn), the Potency entry in assay [1] and in assay [3] was “inactive” throughout.
In the case of `COc1cc(/C=C/C(=O)OC2[C@H](O)CC(O)(C(=O)O)C[C@H]2O)ccc1O` (stereo partly drawn), the Potency result in assay [1], in assay [2] and in assay [3] was “inactive” throughout.
As for `COc1cc(C)c(C(=O)O[C@H]2[C@@H](O)[C@H](n3ccc(=O)[nH]c3=O)O[C@@H]2CO)c(OC)c1`, the Potency entry in assay [1] and in assay [3] was “inactive” throughout.
With `CCC(C)(O)C(O)C(=O)OCc1ccc(O[C@@H]2O[C@H](CO)[C@@H](O)[C@H](O)[C@H]2O)c(OC)c1` (stereo partly drawn), the Potency result in assay [1], in assay [2] and in assay [3] was “inactive” each time.
Regarding `COC1CC(=O)C23C(=O)NC(CC(C)C)C2C(C)C(C)=CC3/C=C(\C)CCC1O` (stereo not drawn), the Potency result in assay [1], in assay [2] and in assay [3] was “inactive” in each case.
With `COc1cc(/C=C/C(=O)OC(C)(C)C(OC2OC(CO)C(O)C(O)C2O)C(=O)OCc2ccc(OC3OC(CO)C(O)C(O)C3O)cc2)ccc1O` (stereo not drawn), the Potency result in assay [1], in assay [2] and in assay [3] was “inactive” in each case.
In the case of `CC(c1c[nH]c2ccccc12)C(O)C(=O)O` (stereo not drawn), the Potency result in assay [1] and in assay [3] was “inactive” in each case.
For the compound `COc1cc(COC2OC(CO)C(O)C(O)C2O)cc(OC)c1O` (stereo not drawn), the Potency entry in assay [1] and in assay [3] was “inactive” each time.
With `CO[C@H]1C=C2C(CC[C@H](O[C@@H]3O[C@H](CO)[C@@H](O)[C@@H](O)[C@H]3O)C2(C)C)[C@]2(C)CC[C@]3(C)C([C@H](C)C(O)C(C=C(C)C)O[C@@H]4O[C@H](CO)[C@@H](O)[C@@H](O)[C@H]4O)CC[C@@]3(C)C12` (stereo partly drawn), the Potency entry in assay [1] was “inactive”. Further, in assay [3], the activity change, negative = inhibition is 1.78% [at 11.6 µM].
Turning to `CO[C@@H]1COCC[C@@H]1N[C@@H]1CC[C@@](C(=O)N2CCc3ncc(C(F)(F)F)cc3C2)(C(C)C)C1`, the Potency result in assay [1] and in assay [3] was “inactive” in each case.
Regarding `OC[C@H]1O[C@@H](OCCc2ccc(O)cc2)[C@H](O)[C@@H](O)[C@@H]1O`, the Potency result in assay [1], in assay [2] and in assay [3] was “inactive” throughout.
As for `CC1=C(CC(=O)O)c2cc(F)ccc2C1=Cc1ccc(S(C)(=O)=O)cc1`, the Potency entry in assay [1] and in assay [3] was “inactive” throughout.
Take `NC(=O)c1cccc(-c2cc(O)cc(OC(=O)NC3CCCCC3)c2)c1`: the Potency entry in assay [1] and in assay [3] was “inactive” in each case.
Take `OCC1OC(Oc2cc(O)c3c(c2)OC(c2ccc(O)cc2)C(O)C3)C(O)C1O` (stereo not drawn): the Potency entry in assay [1] and in assay [3] was “inactive” each time.
Take `COc1cccc(-c2ccc([C@@H](Oc3cc(-c4ccc(C[C@H](N)C(=O)O)cc4)nc(N)n3)C(F)(F)F)cc2)c1`: the Potency result in assay [1] and in assay [3] was “inactive” throughout.
